Only some compounds are listed: those with a hit (about 7.3% of all), similar ones and a draw of the others.
HCV inh – qHTS Assay for Inhibitors of Hepatitis C Virus (HCV) | Huh7.5.1 HCVcc-Cre infection, luciferase reporter, 44 h | Potency, µM (series often up to 41.8 µM), for inactives: at the highest dose activity change, negative = inhibition, actives largely listed as inhibitors | 340,000 compounds, 3.4% hits | AID 651820, 2012; active = well fitted inhibition curve with a large enough effect; inconclusive = small, poorly fitted or top-dose-only effect, or another doubt; inactive = no such curve, though single readings can be large or run the other way; note: potency is the fitted concentration of half-maximal effect
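Infectious HCVcc-Cre (~0.5 moi) was added to cells just after compound, with cells seeded 4 h earlier at 1,000 per well. Luciferase activity after 44 h culture reported infection; substrate was incubated 15 min at room temperature before reading.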
Vaccinia Venus – qHTS for Stage-Specific Inhibitors of Vaccinia Orthopoxvirus: Venus Reporter Primary qHTS. Vaccinia virus Venus reporter expression, fluorescence. Potency, µM (series often up to 36.5 µM), for inactives: top-dose activity change, negative = inhibition, most hits filed as inhibitors. 330,000 compounds, 0.46% hits. AID 720580, 2013; calls by dose curve; tested in A549 cells; note: potency is the fitted concentration of half-maximal effect; nearly all actives have a fitted effect of over 30% in size
FMDV inh – High Throughput Screening for Foot and Mouth Disease Virus Antivirals. FMDV antiviral cell-based qHTS. Potency, µM (titrated, usually from 57.9 µM), for inactives: at the highest dose activity change, negative = inhibition, actives largely listed as inhibitors. 410,000 compounds, 1.2% hits; calls by dose curve; tested in HEK293T cells; note: read-out not given here; potency is the fitted concentration of half-maximal effect; nearly all actives have a fitted effect of over 45% in size
Vaccinia mCherry – qHTS for Stage-Specific Inhibitors of Vaccinia Orthopoxvirus: mCherry Reporter Primary qHTS; Vaccinia virus mCherry reporter infection, fluorescence; Potency, µM (doses to about 36.5 µM), for the others: at the top dose activity change, negative = inhibition, hits mostly inhibitors; 310,000 compounds, 0.63% hits; calls by dose curve; tested in A549 cells; note: potency is the fitted concentration of half-maximal effect; nearly all actives have a fitted effect of over 35% in size
HCMV inh – qHTS Assay for inhibitors of the human cytomegalovirus (HCMV); activity change, negative = inhibition, % at 57.5 µM; AID 1259415, 2018; HFF cells, HCMV-luciferase reporter, 72 h; active compounds read low; 410,000 compounds, 4.5% hits; in the data active = activity change below about -60%; inconclusive = no clear call, values can overlap the other calls; inactive = above about -39%
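Human foreskin fibroblasts infected with luciferase-reporter HCMV at MOI 1 PFU/cell, compounds at two doses. Luciferase measured 72 h post infection; normalized to buffer-only basal and Salinomycin (10uM) controls.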
* hit, by the source's call; i = inactive; ? = inconclusive; . = no result given; [ ] = dose if it differs, or a comment. % is set by controls: 0 for no effect and ±100 for the full control effect.

SMILES | HCV inh | Vaccinia Venus | FMDV inh | Vaccinia mCherry | HCMV inh
COc1ccc2c(c1)c1nnc(SC)nc1n2C | 8% | . | 32% | . | 96
CCc1cccc(NC(=O)Cn2c(-c3ccc(F)cc3)cc(C(C)=O)c2C)c1 | . | -27% | -11% | ? | ?
O=C(Nc1ccccc1)c1cc2ccc3ccccc3c2s1 | 11µM* | -12%[7.34 µM] | 42% | -22%[7.34 µM] | 152
COc1ccc(CNc2cc([N+](=O)[O-])ccc2OC)cc1 | ? | -6% | . | i | -74*
COCCCNC(=O)c1ccc(-n2c(-c3ccccc3)cc3c2CCCCC3)cc1 | . | -11% | -7% | -15% | ?
COc1ccc(-c2coc3c(C(=O)Nc4cccc(NS(C)(=O)=O)c4)cccc23)c(C)c1 | . | -5% | ? | i | -39
Cc1nc2nc(NC(=O)c3ccc(Cl)cc3)[nH]n2c(=O)c1Cc1ccccc1 | . | -6% | -17% | -10% | -18
Cc1ccc(C)c(S(=O)(=O)c2nnn3c2nc(NC(C)C)c2sccc23)c1 | . | ? | ? | -21% | -70*
COc1cc(F)ccc1-c1cc(C(=O)NCc2ccc(C(F)(F)F)cc2)[nH]n1 | . | -1% | -15% | 22% | -8
CCOc1ccc(C(=O)Nc2nc3ccccc3[nH]2)cc1OCC | ? | -29% | ? | ? | -63*
O=S(=O)(c1ccccc1)c1nnn2c1nc(NC1CCN(Cc3ccccc3)CC1)c1cc(Cl)ccc12 | ? | . | -11% | . | -16
O=C(Cn1cc(S(=O)(=O)N2CCN(c3ccccc3F)CC2)c2ccccc2c1=O)Nc1cccc(C(F)(F)F)c1 | . | -7% | 2% | -18% | -1
CC(C)(C)S(=O)N1Cc2cc(C(=O)NCC(F)(F)F)nc(-c3cccc(-c4cccc(F)c4)c3)c2[C@@H]1CCO (some centres undefined) | . | ? | -23% | ? | -77*
COc1cc(OC)c(OC)cc1CN1CCN(Cc2cccc(F)c2)CC1 | -9% | . | -11% | . | 21
COc1cc2ccccc2cc1C(=O)NC(=S)Nc1nnn(C)n1 | -7% | -7% | -13% | -16% | -25
Cc1ccc2c(=O)cc(C(=O)Nc3ccc(S(=O)(=O)Nc4onc(C)c4C)cc3)oc2c1C | . | -11% | -6% | -8% | 2
CCCCCCCCCC[n+]1cccc(Br)c1 | . | ? | . | -21% | .
O=C(CSc1nnc(-c2cccs2)n1C1CC1)NC1CCS(=O)(=O)C1 (centres undefined) | 12% | -10% | -9% | -23% | 0
COc1cccc(OC)c1Nc1nc(C)nc2c1nnn2Cc1ccccc1Cl | -1% | 6% | -14% | 1% | -10
OCc1ccccc1-c1cnc2sc(NCc3ccc(F)cc3)nn12 | . | -21% | -17% | -28% | -23
CCCCOC(=O)c1ccc(NC(=O)COC(=O)C2CC2C)cc1 (centres undefined) | . | -14% | 14% | 0% | 21
Cc1ccc(F)cc1NC(=O)N1CCN(c2ccnc3cc(Cl)ccc23)CC1 | 3.5µM* | . | ? | . | -69*
COc1cc(Cn2c3ccc(NC(=O)NCCc4ccccc4)cc3c(=O)n2C)ccc1F | . | -16% | 14% | 17% | -68*
C/C(=N\NC(=O)c1ccccc1NC(=O)c1ccc(Cl)cc1)c1ccncc1 | -23% | 2% | 3.2µM* | i | -28
NS(=O)(=O)c1ccc(CCNC(=O)c2ccc(Cl)s2)cc1 | -5% | . | -3% | . | 23
SMILES | HCV inh | Vaccinia Venus | FMDV inh | Vaccinia mCherry | HCMV inh
N#Cc1c(/N=C/c2cccs2)sc2c1CCCCC2 | 10µM* | -25% | ? | i | -28
CC(=O)c1ccccc1NC(=O)CCCNC(=O)c1ccc(Cl)cc1 | -16% | 18% | -1% | 6% | -27
CC(=O)c1ccc(NC(=S)Nc2ccc3cn[nH]c3c2)cc1 | 0% | -7% | 27% | 6% | -68*
CN(C)c1ccc(/C=C/CNC[C@H]2O[C@@H](n3ccc(N)nc3=O)[C@H](O)[C@@H]2O)cc1 | . | 0% | -8% | -27% | -23
COc1ccc2cc3c(N)nn(C(=O)Cc4ccccc4OC)c3nc2c1 | ? | -20% | -9% | -18% | -24
CCC(C)NC(=O)CSc1c2c(nc3ccccc13)CCCC2 (centres undefined) | ? | . | 25µM* | . | 66
